Rab9 promoter act: qHTS Assay for Rab9 Promoter Activators; Huh7 Rab9 promoter-luciferase reporter, luminescence, 24 h; Potency, µM (highest dose often 9.22 µM), inactives show at the top dose activation, negative = inhibition, hits mostly activators; actives 2.8% (n = 320,000); AID 485297, 2010; further: % of control where 0% means no effect; nearly all actives have a fitted effect of over 60% in size
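Using Huh7 cells stably transfected with Rab9 promoter–luciferase, compounds were incubated 24 h at 37 °C, 5% CO2; luciferase luminescence was read 10 min after reagent addition.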
NPC1 prom act: qHTS Assay for NPC1 Promoter Activators. Huh7 NPC1 promoter luciferase reporter, 24 h. Potency, µM (doses to about 9.22 µM), for inactives: top-dose activation, actives largely listed as activators. actives 2.4% (n = 320,000). AID 485313, 2010; further: % of control where 0% means no effect; nearly all actives have a fitted effect of over 60% in size
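Cells: Huh7 expressing luciferase under the NPC1 promoter, 1500/well. Seeded 2 h, compound added, incubated 24 h at 37 °C. Luciferase reagent, 10 min ambient, then luminescence.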
SMN2 splice enh: qHTS Assay for Enhancers of SMN2 Splice Variant Expression | HEK293 SMN2-luciferase splicing reporter, luminescence, 30-36 h | Potency, µM (series often up to 46.1 µM), for inactives: at the highest dose activity change, positive = activation, most hits filed as activators | actives 2.8% (n = 210,000) | AID 1458, 2008; further: % of control where 0% means no effect; nearly all actives have a fitted effect of over 55% in size
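qHTS luciferase splicing reporter: luminescence rises when SMN2 exon 7 is included in transfected HEK293 cells. Compound exposure lasted 30-36 h at 37C, with 4.5 mM final sodium butyrate as control, followed by a ONE-Glo read.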
ELG1 DNA repair: qHTS screen for small molecules that inhibit ELG1-dependent DNA repair in human embryonic kidney (HEK293T) cells expressing luciferase-tagged ELG1. Potency, µM (titrated, usually from 46.1 µM), inactives show at the top dose activity change, negative = inhibition, hits mostly inhibitors. AID 504467, 2011. HEK293T ELG1-luciferase reporter, luminescence, 16 h; DNA damage induced by 5-fluorouridine. actives 2.3% (n = 330,000); further: on the % scale 0 is the no-effect control and ±100 the full control effect; nearly all actives have a fitted effect of over 55% in size
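Step one: seed 2,000 cells per well. Step two: pin-transfer compound or DMSO alongside 5-fluorouridine. Step three: incubate 16 hr, 37 °C, 5% CO2. Step four: add ONE-Glo, wait 30 min, read luminescence.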
FLuc counter: qHTS profiling assay for firefly luciferase inhibitor/activator using purifed enzyme and Km concentrations of substrates (counterscreen for miR-21 project); actives 6.9% (n = 360,000); Potency, µM (titrated, usually from 57.5 µM), inactives show top-dose activity change, negative = inhibition, most hits filed as inhibitors; purified FLuc, Km substrates, luminescence inhibition;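 further: plate controls were vehicle for no effect and reference inhibitor for full effect; nearly all actives have a fitted effect of over 55% in size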
Target sequence (P08659 whole entry, looked up): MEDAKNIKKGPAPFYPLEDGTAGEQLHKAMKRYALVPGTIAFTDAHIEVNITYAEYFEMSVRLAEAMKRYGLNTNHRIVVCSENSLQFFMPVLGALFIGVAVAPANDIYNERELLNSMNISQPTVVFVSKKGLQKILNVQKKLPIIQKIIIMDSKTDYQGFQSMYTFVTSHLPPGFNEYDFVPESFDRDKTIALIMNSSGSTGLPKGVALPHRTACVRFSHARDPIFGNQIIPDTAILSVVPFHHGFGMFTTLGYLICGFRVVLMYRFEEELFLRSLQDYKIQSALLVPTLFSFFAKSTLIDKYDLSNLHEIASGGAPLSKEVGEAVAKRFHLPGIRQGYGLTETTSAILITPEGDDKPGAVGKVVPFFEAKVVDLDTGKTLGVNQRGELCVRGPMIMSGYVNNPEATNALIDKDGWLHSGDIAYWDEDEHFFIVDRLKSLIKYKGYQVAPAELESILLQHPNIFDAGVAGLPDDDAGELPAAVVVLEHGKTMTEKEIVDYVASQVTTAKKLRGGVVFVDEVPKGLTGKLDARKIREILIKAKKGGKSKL
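Purified P. pyralis luciferase (10nM final) with 10uM D-luciferin and 10uM ATP (Km levels) in 50mM Tris acetate pH 7.5, 10mM Mg acetate, 0.01% Tween-20, 0.05% BSA; qHTS 6-point titration, ~60 µM downward; luminescence read.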
ELG1 genotox: qHTS screen for small molecules that induce genotoxicity in human embryonic kidney (HEK293T) cells expressing luciferase-tagged ELG1; HEK293T ELG1-luciferase reporter, luminescence, 16 h; Potency, µM (titrated, usually from 46 µM), without a hit: at the highest dose activity change, positive = activation, most hits filed as activators; actives 1.3% (n = 330,000); further: % of control where 0% means no effect; nearly all actives have a fitted effect of over 60% in size
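Cells (2,000/well) expressing the ELG1-luciferase fusion are dosed by pin tool and kept 16 hr at 37 °C, 5% CO2. Signal comes from ONE-Glo luciferase reagent after 30 min at room temperature.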
* = called active by the depositor; ? = inconclusive; · = no result shown. Sampled rows, rich in hits. Any-hit rate of the full collection: about 9.2%. The call rests on the fitted dose curve; in most records, active means well fitted curve in the direction sought with a large enough effect; inconclusive means small, poorly fitted or top-dose-only effect, or another doubt; inactive means no such curve, though single readings can be large; an effect the other way counts as inactive or inconclusive. Potency means the concentration at half of the fitted maximal effect.

SMILES	Rab9 promoter act	NPC1 prom act	SMN2 splice enh	ELG1 DNA repair	FLuc counter	ELG1 genotox
Cc1cccc(NC(=O)Nc2ccccc2)n1	?	?	·	?	12µM*	?
O=C(CC(Nc1ccccc1Cl)C(=O)OCC(=O)c1cccs1)c1ccccc1 (stereo not given)	15.1%	5.3%	-7.9%	?	-18.4%	?
Fc1c(F)c(F)c(/C=N/NC(=S)Nc2cccnc2)c(F)c1F	-7.5%	-0.2%	26.6%	?	2.8%	-7.8%
O=C(CSc1ncn[nH]1)c1ccc2c(c1)OCO2	0.1%	5.3%	-4.2%	?	?	?
C/C(=N\NC(=O)c1ccccn1)c1ccc(Cl)cc1	0.562µM*	0.794µM*	·	?	2.39µM*	?
CCC1(CC)Nc2ccccc2C(=O)N1c1ccc(OC)cc1	2.51µM*	2µM*	·	?	10.7µM*	?
Cc1cc(C)c(C(=O)Cn2nc(C(=O)O)c3ccccc3c2=O)cc1C	10.9%	-5.8%	·	?	6.01µM*	0.4%
COc1ccccc1NC(=O)CCN1C(=O)c2ccccc2C1=O	-3.2%	-1.5%	·	11.3%	-0.7%	1.0%
Cc1c(C)c2ccc(OCC(=O)Nc3cccnc3)c(C)c2oc1=O	19.8%	?	·	?	10.7µM*	?
CC(=O)NCCC(=O)Nc1nc2ccc(Oc3ccccc3)cc2s1	0.891µM*	1.41µM*	·	?	6.75µM*	3.66µM*
O=C1/C(=C\Nc2ccc(Cl)cc2)CCN1c1ncccn1	0.891µM*	2µM*	20µM*	?	4.78µM*	?
COc1cc(NC(=O)c2ccnc(N)c2)cc(C(=O)Nc2cccc(C(F)(F)F)c2)c1	-2.7%	-8.0%	·	13.5%	19µM*	0.5%
CCOc1cccc2cc(C(=O)N3CCOCC3)c(=O)oc12	-2.0%	-4.0%	·	10.9%	5.5%	2.7%
Cc1cc(C)c(NC(=O)CSc2ncc(S(=O)(=O)c3ccc(C(C)(C)C)cc3)c(=O)[nH]2)c(C)c1	·	·	-12.6%	·	10.7µM*	·
CCc1cc2c(cc3c(=O)n(CC(=O)NC4CCCCC4)nc(CC)n32)s1	·	·	-6.1%	·	-0.8%	·
C=C(C)COc1ccc(-c2nc(N)ncc2Oc2ccc(OC)cc2)c(O)c1	-5.4%	-2.9%	-9.9%	-23.2%	-18.2%	-1.6%
CCCSc1nsc(NC(=O)CCC)n1	1.41µM*	2.82µM*	5.01µM*	?	12µM*	7.7%
O=C(N/N=C/c1ccccc1O)c1cccc2ccccc12	-39.1%	-33.9%	·	-16.2%	?	24.3%
CCCCCNS(=O)(=O)c1ccc(N2CCCCS2(=O)=O)cc1	·	·	·	·	4.2%	·
N#Cc1ccc(C(=O)Nc2cc(C3CC3)nn2-c2ccccc2)cc1	-4.2%	-0.7%	·	1.1%	-2.0%	0.3%
C=CC[n+]1c(/C=C/c2ccc(OC(C)=O)c(OC)c2)ccc2ccccc21	-18.5%	-37.7%	·	?	-3.9%	-3.6%
CC1CCCC(C)N1C(=O)COC(=O)CCC1CCCC1 (stereo not given)	-1.1%	-1.6%	·	-0.5%	-0.4%	-4.4%
Nc1cccc(-c2nc3ccc(N)cc3s2)c1	?	?	12.6µM*	?	0.269µM*	?
Cc1ccc([C@H]2C(C(=O)O)=CC[C@@H](c3ccc(Cl)c(Cl)c3)N2S(=O)(=O)c2ccc(C)cc2)cc1	·	·	·	-7.0%	·	-1.3%
CC(=O)c1cnc2cc(-c3cccc(Br)c3)nn2c1C	2µM*	2.82µM*	11.2µM*	?	?	13.5%
SMILES	Rab9 promoter act	NPC1 prom act	SMN2 splice enh	ELG1 DNA repair	FLuc counter	ELG1 genotox
CC(=O)/C=C(\C)NCCNc1c(F)c(F)c(CO)c(F)c1F	-8.5%	4.3%	·	5.9%	1.0%	1.9%
CC1CCN(C(=O)c2cc(-c3ccc(Br)cc3)on2)CC1	·	·	-0.7%	·	4.78µM*	·
Cc1ccc(-c2cc3nc(-c4ccccc4)cc(N4CCC5(CC4)OCCO5)n3n2)cc1	-3.2%	2.7%	-11.6%	-29.8%	-0.4%	-3.5%
O=C(Nc1ccc(Cc2ccncc2)cc1)c1ccc(S(=O)(=O)N2CCCC2)cc1	-39.7%	-24.1%	-45.4%	2.91µM*	0.2%	-14.4%
O/C(=C\c1ccc2ccccc2n1)c1ccc(O)cc1O	2.24µM*	1.12µM*	8.91µM*	?	1.51µM*	2.59µM*
NS(=O)(=O)c1ccc(NC(=O)Nc2ccc3c(c2)OCO3)cc1	?	?	·	?	15.1µM*	?
NS(=O)(=O)c1ccc(NC(=O)COC(=O)COc2ccc3ccccc3c2)cc1	-2.1%	2.0%	11.2%	10.5%	?	0.1%
COC(=O)N/N=C/c1ccc(OC(=O)/C=C/c2ccco2)cc1	10.9%	-0.6%	·	4.9%	-10.6%	-1.6%
CC12CCC(=O)N1C(C(=O)N1CCN(c3cccc(Cl)c3)CC1)CS2 (stereo not given)	-1.4%	0.6%	·	-16.6%	1.3%	-6.2%
C#CCn1cc(/C=N/NC(=O)COc2cccc3cccnc23)c2ccccc21	-1.6%	0.7%	7.8%	5.3%	-18.4%	3.8%
O=C(NCCN1C(=O)S/C(=C\c2ccccc2)C1=O)c1cc(S(=O)(=O)N2CCOCC2)c(Cl)cc1Cl	-2.8%	0.1%	-33.7%	14.6µM*	0.5%	-2.8%
COc1cc(/C=C(\C#N)C(N)=O)cc(CSc2nc3ccccc3s2)c1O	·	·	5.1%	·	·	·
O=C(COC(=O)c1cc[n+]([O-])cc1)NCc1ccccc1Cl	6.2%	-6.0%	7.6%	3.5%	3.6%	2.2%
CCCN(CCC)c1ccc(/C=C/c2ccc3cc(OCC)ccc3n2)cc1	2.24µM*	?	·	?	6.75µM*	9.6%
COc1ccc(Cl)cc1-c1nc(-c2ccc(Br)o2)no1	?	?	?	?	2.5%	3.9%
C/C(=N\Nc1ccc(Cl)cc1)c1ccncc1	4.0%	-1.5%	·	?	?	5.6%
Cc1nccn1CCCN1C(=O)CNC1=S	0.3%	-2.5%	-2.5%	6.0%	-1.5%	1.5%

Screens deposited in PubChem BioAssay by National Center for Advancing Translational Sciences (NCATS).
